Drawing on PMC7862700, “An all-to-all approach to the identification of sequence-specific readers for epigenetic DNA modifications on cytosine”, this text covers binding signal for 1 sequence.

Experiment in all cases: DAPPL (digital affinity profiling via proximity ligation, sequencing); 10 mM Tris-HCl pH 7.5, 50 mM NaCl, 1 mM DTT, 4% glycerol, room temperature, 30 min; GST-TFs on glutathione beads, 16-mer random dsDNA library, 0.1% formaldehyde crosslink after washing; high values mean tight binding
One test concerns the target T1, FLI1 (Homo sapiens, UniProt Q01543 1-452).
T1 sequence: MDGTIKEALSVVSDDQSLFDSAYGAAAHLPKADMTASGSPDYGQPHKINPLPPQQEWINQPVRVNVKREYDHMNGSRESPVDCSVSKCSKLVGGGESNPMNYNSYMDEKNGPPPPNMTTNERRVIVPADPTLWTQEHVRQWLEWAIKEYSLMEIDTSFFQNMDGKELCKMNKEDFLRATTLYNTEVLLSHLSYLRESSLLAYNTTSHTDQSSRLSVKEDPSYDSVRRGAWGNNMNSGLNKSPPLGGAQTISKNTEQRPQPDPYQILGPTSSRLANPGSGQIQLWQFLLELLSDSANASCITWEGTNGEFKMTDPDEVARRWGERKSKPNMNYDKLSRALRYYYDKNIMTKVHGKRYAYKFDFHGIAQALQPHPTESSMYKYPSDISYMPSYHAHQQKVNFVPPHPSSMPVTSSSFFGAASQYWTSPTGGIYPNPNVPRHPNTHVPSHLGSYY
The settings on record: protein: recombinant; tags: N-terminal GST; dsDNA, one strand shown. Summed up:
(§1)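 The binding signal reported is, for every hexamer, its read frequency for a factor over its read frequency for the tag-only sample. Reads came from pools of yeast-expressed, GST-fused human transcription factors on glutathione beads, barcoded with DNA and mixed with that sample, which were incubated with 200 nmole of a random double-stranded 16-mer DNA library in Tris/NaCl/DTT/glycerol buffer at room temperature for 30 min. After washing, the pools were crosslinked with 0.1% formaldehyde, proximity-ligated with BsaI/T4 ligase for 1 h at 37 °C, PCR-amplified and sequenced on an Illumina NextSeq500.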

Another test has as its target T2, ELK1 (Homo sapiens, UniProt P19419 1-428).
T2 sequence: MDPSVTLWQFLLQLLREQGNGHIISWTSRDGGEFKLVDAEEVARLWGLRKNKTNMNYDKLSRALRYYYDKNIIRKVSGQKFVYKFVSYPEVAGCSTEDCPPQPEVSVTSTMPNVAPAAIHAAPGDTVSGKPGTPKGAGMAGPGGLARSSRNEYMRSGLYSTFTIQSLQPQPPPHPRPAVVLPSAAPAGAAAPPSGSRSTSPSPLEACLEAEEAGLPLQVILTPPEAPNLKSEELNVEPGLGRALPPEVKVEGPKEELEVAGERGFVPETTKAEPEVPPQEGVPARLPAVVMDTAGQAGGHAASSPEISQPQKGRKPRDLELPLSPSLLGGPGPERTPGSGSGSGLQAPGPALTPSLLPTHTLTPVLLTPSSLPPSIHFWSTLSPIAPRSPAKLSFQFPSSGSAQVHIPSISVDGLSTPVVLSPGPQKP
The settings on record: protein: recombinant; tags: N-terminal GST; dsDNA, one strand shown. Summed up: as §1

The target of the next test is T3, ERG (Homo sapiens, UniProt P11308 1-479).
T3 sequence: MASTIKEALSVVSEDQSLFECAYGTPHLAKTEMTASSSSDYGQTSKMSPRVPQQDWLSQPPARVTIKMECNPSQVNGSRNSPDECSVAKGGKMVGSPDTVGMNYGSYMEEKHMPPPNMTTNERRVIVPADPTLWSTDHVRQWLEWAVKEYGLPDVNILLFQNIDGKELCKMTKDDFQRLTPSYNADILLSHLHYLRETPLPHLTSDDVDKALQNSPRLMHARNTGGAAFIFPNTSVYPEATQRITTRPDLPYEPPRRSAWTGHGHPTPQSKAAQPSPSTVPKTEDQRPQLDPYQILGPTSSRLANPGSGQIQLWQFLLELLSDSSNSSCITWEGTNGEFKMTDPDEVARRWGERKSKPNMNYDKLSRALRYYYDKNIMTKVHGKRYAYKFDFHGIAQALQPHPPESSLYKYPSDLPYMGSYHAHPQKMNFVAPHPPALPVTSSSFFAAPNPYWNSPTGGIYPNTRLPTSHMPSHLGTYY
The conditions noted are these: protein: recombinant; tags: N-terminal GST; dsDNA, one strand shown. Summed up: as §1

A further test concerns the target ELF1 (Homo sapiens, UniProt P32519 1-619). The settings on record: protein: recombinant; tags: N-terminal GST; dsDNA, one strand shown. Summed up:
as §1

The next test has as its target T4, EHF (Homo sapiens, UniProt Q9NZC4 1-300).
T4 sequence: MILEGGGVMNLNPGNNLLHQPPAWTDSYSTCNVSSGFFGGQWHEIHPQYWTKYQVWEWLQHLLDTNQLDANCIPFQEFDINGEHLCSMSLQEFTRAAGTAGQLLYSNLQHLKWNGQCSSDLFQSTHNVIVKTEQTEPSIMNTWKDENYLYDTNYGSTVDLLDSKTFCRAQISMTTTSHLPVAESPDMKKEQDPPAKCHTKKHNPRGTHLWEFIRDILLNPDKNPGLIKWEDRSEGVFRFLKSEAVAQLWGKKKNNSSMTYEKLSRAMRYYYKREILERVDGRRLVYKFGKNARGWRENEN
The settings on record: protein: recombinant; tags: N-terminal GST; dsDNA, one strand shown. Summed up:
as §1

The target in another test is SPI1 (Homo sapiens, UniProt P17947 1-270). The settings on record: protein: recombinant; tags: N-terminal GST; dsDNA, one strand shown. Summed up:
as §1

Another test concerns the target SPIB (Homo sapiens, UniProt Q01892 1-262). The settings on record: protein: recombinant; tags: N-terminal GST; dsDNA, one strand shown. The essentials: as §1
The next test has as its target T5, ELK3 (Homo sapiens, UniProt P41970 1-407).
T5 sequence: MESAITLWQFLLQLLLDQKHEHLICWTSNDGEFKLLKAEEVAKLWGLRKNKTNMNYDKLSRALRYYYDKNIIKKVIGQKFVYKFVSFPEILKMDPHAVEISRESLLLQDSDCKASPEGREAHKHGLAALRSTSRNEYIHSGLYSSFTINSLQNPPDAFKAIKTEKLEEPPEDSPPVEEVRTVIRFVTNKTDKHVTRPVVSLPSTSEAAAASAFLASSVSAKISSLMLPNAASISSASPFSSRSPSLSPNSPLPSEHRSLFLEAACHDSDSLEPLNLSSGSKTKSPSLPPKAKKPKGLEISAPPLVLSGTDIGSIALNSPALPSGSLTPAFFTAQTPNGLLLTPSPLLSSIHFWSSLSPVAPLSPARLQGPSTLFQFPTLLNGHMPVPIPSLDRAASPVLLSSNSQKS
The conditions noted are these: protein: recombinant; tags: N-terminal GST; dsDNA, one strand shown. Summed up:
as §1

The next test has as its target T6, FEV (Homo sapiens, UniProt Q99581 1-238).
T6 sequence: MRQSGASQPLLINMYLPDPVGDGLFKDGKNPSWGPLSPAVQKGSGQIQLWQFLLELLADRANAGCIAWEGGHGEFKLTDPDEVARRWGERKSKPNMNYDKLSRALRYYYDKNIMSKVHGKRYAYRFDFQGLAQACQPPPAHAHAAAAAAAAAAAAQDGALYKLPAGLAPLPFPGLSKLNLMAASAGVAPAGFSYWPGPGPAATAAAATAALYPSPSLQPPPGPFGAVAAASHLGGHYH
The settings on record: protein: recombinant; tags: N-terminal GST; dsDNA, one strand shown. Summed up: as §1

For the next test, the target named is ETV5 (Homo sapiens, UniProt P41161 1-510). The settings on record: protein: recombinant; tags: N-terminal GST; dsDNA, one strand shown. Summed up:
as §1

For the next test, the target named is HSF1 (Homo sapiens, UniProt Q00613 1-529). The settings on record: protein: recombinant; tags: N-terminal GST; chain copies: 3; dsDNA, one strand shown. The essentials:
as §1

The target of a further test is T7, SPIC (Homo sapiens, UniProt Q8N5J4 1-248).
T7 sequence: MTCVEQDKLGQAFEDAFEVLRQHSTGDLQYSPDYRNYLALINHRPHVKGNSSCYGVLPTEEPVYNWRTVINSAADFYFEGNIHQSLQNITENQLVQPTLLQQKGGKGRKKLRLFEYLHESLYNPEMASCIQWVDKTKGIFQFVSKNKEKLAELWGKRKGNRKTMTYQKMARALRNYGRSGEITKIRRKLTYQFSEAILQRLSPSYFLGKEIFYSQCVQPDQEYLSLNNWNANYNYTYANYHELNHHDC
The conditions noted are these: protein: recombinant; tags: N-terminal GST; dsDNA, one strand shown. The essentials: as §1

In another test the target is ELF4 (Homo sapiens, UniProt Q99607 1-663). The conditions noted are these: protein: recombinant; tags: N-terminal GST; dsDNA, one strand shown. Summed up: as §1
Sequence of ELF4 (Q99607 whole entry): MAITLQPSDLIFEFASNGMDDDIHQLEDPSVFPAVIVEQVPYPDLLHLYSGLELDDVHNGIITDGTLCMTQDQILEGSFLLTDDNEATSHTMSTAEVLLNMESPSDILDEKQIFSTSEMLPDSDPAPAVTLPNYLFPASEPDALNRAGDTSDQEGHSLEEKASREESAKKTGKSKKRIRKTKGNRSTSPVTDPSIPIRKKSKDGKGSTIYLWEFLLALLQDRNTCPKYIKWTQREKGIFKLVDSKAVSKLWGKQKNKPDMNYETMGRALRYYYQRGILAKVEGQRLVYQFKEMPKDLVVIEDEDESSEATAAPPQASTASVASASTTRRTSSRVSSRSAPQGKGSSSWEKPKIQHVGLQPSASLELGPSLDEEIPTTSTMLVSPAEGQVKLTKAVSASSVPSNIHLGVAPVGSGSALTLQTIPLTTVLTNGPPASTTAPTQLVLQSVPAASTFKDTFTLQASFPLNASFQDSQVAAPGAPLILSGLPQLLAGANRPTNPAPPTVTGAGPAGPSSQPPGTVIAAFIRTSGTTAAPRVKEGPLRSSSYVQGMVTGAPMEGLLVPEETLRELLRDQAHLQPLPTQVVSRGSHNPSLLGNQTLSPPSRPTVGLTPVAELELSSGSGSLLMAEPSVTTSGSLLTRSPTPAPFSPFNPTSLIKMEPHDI
The target of the next test is T8, ELK4 (Homo sapiens, UniProt P28324-2 1-405).
T8 sequence: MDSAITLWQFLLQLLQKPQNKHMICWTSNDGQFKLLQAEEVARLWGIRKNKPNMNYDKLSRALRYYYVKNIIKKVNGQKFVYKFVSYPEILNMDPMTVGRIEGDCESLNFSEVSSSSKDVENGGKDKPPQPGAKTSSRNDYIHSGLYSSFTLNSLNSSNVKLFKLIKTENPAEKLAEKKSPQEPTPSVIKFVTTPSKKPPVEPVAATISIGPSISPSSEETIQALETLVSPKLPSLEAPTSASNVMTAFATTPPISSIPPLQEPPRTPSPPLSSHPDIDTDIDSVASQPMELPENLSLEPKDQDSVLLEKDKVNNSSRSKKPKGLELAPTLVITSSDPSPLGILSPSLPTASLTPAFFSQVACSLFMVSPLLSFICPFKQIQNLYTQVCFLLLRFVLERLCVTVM
The conditions noted are these: protein: recombinant; tags: N-terminal GST; dsDNA, one strand shown. The essentials:
as §1

In a further test the target is T9, ETV2 (Homo sapiens, UniProt O00321 1-342).
T9 sequence: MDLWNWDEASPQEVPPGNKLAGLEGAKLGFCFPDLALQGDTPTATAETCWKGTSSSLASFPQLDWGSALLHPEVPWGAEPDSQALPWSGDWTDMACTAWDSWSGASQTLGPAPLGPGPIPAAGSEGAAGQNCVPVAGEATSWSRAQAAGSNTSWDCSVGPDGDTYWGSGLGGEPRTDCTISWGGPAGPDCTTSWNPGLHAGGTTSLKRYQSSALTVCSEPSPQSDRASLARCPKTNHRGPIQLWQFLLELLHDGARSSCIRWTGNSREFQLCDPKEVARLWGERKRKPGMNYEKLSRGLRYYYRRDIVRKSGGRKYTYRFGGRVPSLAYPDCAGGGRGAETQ
The conditions noted are these: protein: recombinant; tags: N-terminal GST; dsDNA, one strand shown. The essentials: as §1

Another test has as its target CRX (Homo sapiens, UniProt O43186 1-299). The settings on record: protein: recombinant; tags: N-terminal GST; dsDNA, one strand shown. The essentials:
as §1

The next test has as its target ETV1 (Homo sapiens, UniProt P50549 1-477). The conditions noted are these: protein: recombinant; tags: N-terminal GST; dsDNA, one strand shown. The essentials: as §1

Sequence of SPIB (Q01892 whole entry): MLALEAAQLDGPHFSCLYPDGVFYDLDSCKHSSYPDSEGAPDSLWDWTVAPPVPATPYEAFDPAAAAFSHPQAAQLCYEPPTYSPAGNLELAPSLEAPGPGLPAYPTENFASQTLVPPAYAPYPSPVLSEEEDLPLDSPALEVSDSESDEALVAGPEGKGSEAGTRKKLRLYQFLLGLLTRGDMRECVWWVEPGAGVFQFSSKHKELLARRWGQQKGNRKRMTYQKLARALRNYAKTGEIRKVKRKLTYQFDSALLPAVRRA
Sequence of ETV5 (P41161 whole entry): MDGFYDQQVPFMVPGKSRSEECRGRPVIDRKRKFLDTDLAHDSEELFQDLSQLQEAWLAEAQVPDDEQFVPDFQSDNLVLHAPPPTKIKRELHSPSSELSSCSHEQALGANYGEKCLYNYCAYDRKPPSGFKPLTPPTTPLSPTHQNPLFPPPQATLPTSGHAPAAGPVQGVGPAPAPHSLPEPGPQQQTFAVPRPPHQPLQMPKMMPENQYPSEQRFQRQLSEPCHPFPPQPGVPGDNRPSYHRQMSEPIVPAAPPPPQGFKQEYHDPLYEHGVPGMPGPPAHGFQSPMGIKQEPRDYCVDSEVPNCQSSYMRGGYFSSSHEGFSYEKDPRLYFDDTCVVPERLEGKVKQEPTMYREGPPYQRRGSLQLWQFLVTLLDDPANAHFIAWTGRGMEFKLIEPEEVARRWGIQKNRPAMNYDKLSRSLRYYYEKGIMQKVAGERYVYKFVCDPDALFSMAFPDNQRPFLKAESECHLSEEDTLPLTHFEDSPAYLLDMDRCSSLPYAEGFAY
Sequence of ELF1 (P32519 whole entry): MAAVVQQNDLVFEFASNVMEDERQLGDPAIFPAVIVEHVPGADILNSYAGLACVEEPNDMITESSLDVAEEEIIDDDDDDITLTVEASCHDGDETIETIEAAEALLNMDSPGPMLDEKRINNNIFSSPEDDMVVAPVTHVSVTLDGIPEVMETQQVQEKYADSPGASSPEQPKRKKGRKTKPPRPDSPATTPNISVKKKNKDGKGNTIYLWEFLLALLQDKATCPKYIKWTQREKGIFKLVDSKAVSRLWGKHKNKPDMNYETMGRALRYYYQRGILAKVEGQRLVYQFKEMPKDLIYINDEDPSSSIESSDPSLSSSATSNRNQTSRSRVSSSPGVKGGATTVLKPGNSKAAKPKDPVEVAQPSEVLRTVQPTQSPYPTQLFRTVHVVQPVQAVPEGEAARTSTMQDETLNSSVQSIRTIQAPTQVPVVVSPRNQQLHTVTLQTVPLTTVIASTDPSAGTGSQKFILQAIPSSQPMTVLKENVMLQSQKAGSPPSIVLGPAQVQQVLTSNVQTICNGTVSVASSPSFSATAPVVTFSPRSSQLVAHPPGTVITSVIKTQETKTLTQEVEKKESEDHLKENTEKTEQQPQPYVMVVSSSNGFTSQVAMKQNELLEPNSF
Sequence of ETV1 (P50549 whole entry): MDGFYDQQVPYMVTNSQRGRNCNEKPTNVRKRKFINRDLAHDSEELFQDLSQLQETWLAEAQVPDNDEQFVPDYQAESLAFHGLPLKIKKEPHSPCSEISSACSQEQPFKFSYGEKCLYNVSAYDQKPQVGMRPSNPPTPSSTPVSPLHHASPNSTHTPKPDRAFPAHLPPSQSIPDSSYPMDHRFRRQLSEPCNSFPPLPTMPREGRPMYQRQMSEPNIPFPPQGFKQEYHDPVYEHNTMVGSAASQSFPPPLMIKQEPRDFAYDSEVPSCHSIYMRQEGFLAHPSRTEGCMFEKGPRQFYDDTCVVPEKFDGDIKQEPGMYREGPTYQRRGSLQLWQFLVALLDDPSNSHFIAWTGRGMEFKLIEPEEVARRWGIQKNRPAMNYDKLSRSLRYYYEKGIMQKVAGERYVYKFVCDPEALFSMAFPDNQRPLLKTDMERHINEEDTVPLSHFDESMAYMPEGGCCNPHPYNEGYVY
Sequence of CRX (O43186 whole entry): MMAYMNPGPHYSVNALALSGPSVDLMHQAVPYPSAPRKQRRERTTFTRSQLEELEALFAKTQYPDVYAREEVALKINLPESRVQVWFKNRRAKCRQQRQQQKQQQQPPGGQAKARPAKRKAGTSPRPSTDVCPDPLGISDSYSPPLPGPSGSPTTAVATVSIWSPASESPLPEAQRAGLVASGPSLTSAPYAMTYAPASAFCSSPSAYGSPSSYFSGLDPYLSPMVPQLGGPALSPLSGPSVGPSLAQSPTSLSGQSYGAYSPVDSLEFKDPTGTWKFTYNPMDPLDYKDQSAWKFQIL
Sequence of HSF1 (Q00613 whole entry): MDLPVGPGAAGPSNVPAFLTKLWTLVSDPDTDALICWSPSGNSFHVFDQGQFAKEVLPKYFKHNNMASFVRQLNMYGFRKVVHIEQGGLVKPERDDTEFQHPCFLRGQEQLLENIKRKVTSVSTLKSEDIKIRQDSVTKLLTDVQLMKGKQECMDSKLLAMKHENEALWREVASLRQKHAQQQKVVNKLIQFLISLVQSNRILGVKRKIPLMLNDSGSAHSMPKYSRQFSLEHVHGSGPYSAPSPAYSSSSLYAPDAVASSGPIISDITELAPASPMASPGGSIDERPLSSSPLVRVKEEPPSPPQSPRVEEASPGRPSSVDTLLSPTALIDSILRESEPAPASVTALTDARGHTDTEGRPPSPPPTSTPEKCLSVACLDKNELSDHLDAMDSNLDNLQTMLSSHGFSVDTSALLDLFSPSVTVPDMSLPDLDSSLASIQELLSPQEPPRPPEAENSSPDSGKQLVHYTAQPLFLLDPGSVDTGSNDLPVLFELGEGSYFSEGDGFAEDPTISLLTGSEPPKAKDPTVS

Consider TTCGCG, for which the binding signal with FLI1 is 1.13 fold enrichment (6-mer frequency, TF over GST control); with ELK1 it was 1.07 fold enrichment (6-mer frequency, TF over GST control); with ERG it was 1.08 fold enrichment (6-mer frequency, TF over GST control); with ELF1, 1.14 fold enrichment (6-mer frequency, TF over GST control); in the test with EHF, 1.21 fold enrichment (6-mer frequency, TF over GST control); with SPI1, 1.18 fold enrichment (6-mer frequency, TF over GST control). The binding signal in the test with SPIB is 1.14 fold enrichment (6-mer frequency, TF over GST control); in the test with ELK3, 1.15 fold enrichment (6-mer frequency, TF over GST control); with FEV, 1.09 fold enrichment (6-mer frequency, TF over GST control); with ETV5 it was 1.04 fold enrichment (6-mer frequency, TF over GST control); in the test with HSF1, 1.98 fold enrichment (6-mer frequency, TF over GST control); with SPIC it was 1.16 fold enrichment (6-mer frequency, TF over GST control). Further, the binding signal was 1.06 fold enrichment (6-mer frequency, TF over GST control) with ELF4; 1.26 fold enrichment (6-mer frequency, TF over GST control) with ELK4; 1.2 fold enrichment (6-mer frequency, TF over GST control) with ETV2; 1.29 fold enrichment (6-mer frequency, TF over GST control) in the test with CRX; 1.02 fold enrichment (6-mer frequency, TF over GST control) in the test with ETV1.
